Laboratory results reported in article PMC5540273 (PLoS ONE, 2017).

System: CLK2
Conditions: concentration: 1 μM, replicates: in singlicate; n = 1
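Also: KINOMEscan kinase panel screen.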

| Structure (SMILES) | %Inh |
| --- | --- |
| O=C(Nc1n[nH]c2nc(-c3ccccc3O)ccc12)C1CC1 [SB-711880] | 16% |
| CN(c1ccc(NC(=O)N2CCN(CCCN3CCOCC3)CC2)cc1)c1ccnc(Nc2ccc(CS(C)(=O)=O)cc2)n1.Cl [GW830899] | 0% |
| CCOc1nccc(-c2c(-c3ccc(F)cc3)ncn2C2CCNCC2)n1 [SB-249175] | 0% |
| O=C(Nc1n[nH]c2nc(-c3cccc(O)c3)ccc12)C1CC1 [SB-711805] | 20% |
| Cc1ccc(NC(=O)c2ccnc(N3CCCCC3)c2)cc1-c1ccc(C(=O)NCC2CC2)cc1 [GW775610] | 0% |
| Cc1cccc(Nc2nc(NCCN)ncc2C(N)=O)c1 [GSK1292139] | 22% |
| CN(c1ccc(F)c(NC(=O)c2cccc(OC(C)(C)C#N)c2Cl)c1)c1ccc2nc(NC(=O)C3CC3)sc2n1 | 0% |
| Cc1ccc(NC(=O)c2ccc(Cl)c(Cl)c2)cc1-c1ccc(C(=O)Nc2ccncc2)cc1 [GSK1398460] | 0% |
| O=C(Nc1n[nH]c2nc(-c3ccccc3)ccc12)C1CC1 [SB-708999] | 0% |
| CCNC(=O)/C=C/c1n[nH]c2cc(Sc3ccccc3C(=O)NC)ccc12 | 0% |
| COc1ccc(C)c(Nc2ccnc(Nc3ccc(-c4cnc[nH]4)cc3)n2)c1.Cl [GW784041] | 0% |
| Cc1nn2c(=O)cc(N3CCO[C@H](C)C3)nc2n1Cc1cccc(Cl)c1Cl [GSK2373693] | 31% |
| c1ccc(Oc2ccc(Nc3ccnc4cc(-c5ccc(CN6CCCCC6)o5)ccc34)cc2)nc1 [GW567143] | 0% |
| COC(=O)Nc1nc2cc(Oc3ccc(NC(=O)Nc4cccc(SC)c4)cc3)ccc2[nH]1.Cl [GW697999] | 32% |
| CC(C)NCC(Cc1ccccc1)NC(=O)c1cc(Br)c(-c2ccnc3[nH]ccc23)s1.Cl.Cl (centres unmarked) [GSK1383281] | 44% |
| N#Cc1cnc2cc(-c3cnc(CNCCN4CCOCC4)s3)ccc2c1Nc1ccc(Oc2ccccc2)cc1 [GW664114] | 0% |
| Cc1cc(-c2c(-c3ccc(F)cc3)ncn2CCCN2CCOCC2)nc(N)n1 [SB-222517] | 30% |
| CN(C)CCNS(=O)(=O)c1ccc(-c2ccnc3[nH]ccc23)cc1 [GSK977620] | 92.3% |
| CN(c1ccc(NC(=O)Nc2cccc(Cl)c2)cc1)c1ccnc(N)n1.Cl [GW830707] | 0% |

| Structure (SMILES) | %Inh |
| --- | --- |
| Cl.O=C(Nc1ccc(Oc2ccc3[nH]c(NC(=O)c4ccco4)nc3c2)cc1)Nc1cc(C(F)(F)F)ccc1F [GW683134] | 0% |
| Cl.Cl.NC(CNC(=O)c1cc(Br)c(-c2ccnc3[nH]ccc23)s1)c1ccccc1 (centres unmarked) [GSK1322949] | 88% |
| COc1ccc(C2=C(Nc3cccc(O)c3)C(=O)NC2=O)cc1 [SB-390766] | 84% |
| Nc1cccc(-c2ccc3c(N)n[nH]c3c2)c1 [GSK2193613] | 10% |
| Cl.Cl.NCC(NC(=O)c1cc(-c2cccnc2)c(-c2ccnc3[nH]ccc23)s1)c1ccccc1 (centres unmarked) [GSK1323434] | 51% |
| COc1ccc(NC(=O)c2ccoc2)cc1-c1ccc(C(=O)NCC2CC2)cc1 [GW810437] | 16% |
| CC(C)(C)c1ccc(C(=O)Nc2cn3cc(-n4ccnc4)ccc3n2)cc1 | 79% |
| Cc1ccc(Nc2ccnc(Nc3ccc(C)c(F)c3)n2)cc1O.Cl [GW582868] | 86% |
| Cc1ccc(NC(=O)c2cccc(N3CCCCC3)c2)cc1-c1ccc(C(=O)NCC2CC2)cc1 [GSK1917008] | 1% |
| COc1cccc(C2=C(Nc3cccc(O)c3)C(=O)NC2=O)c1 [SB-390771] | 61% |
| CSc1ccc(NC2=C(c3ccc(Cl)cc3)C(=O)NC2=O)cc1 [SB-317658] | 26% |
| Cc1cc(-c2ccnc(Nc3cccc(C#N)c3)n2)cc(C)c1O [GSK1440913] | 89% |
| O=C(Nc1n[nH]c2cc(-c3cccs3)ccc12)C1CC1 [SB-731284] | 21% |
| CCn1cnc2c(NCc3ccccc3)ncnc21 [SKF-96418] | 10% |
| Cn1cc(-c2ccc3c(c2)CCN3C(=O)Cc2cc(F)cc(F)c2F)c2c(N)ncnc21 [GSK2634140] | 0% |
| O=C(O)C(F)(F)F.O=c1[nH]ccc2nc(N[C@@H]3CCNC3)nc(Nc3ccc4c(c3)S(=O)(=O)CC4)c12 [GSK2181306] | 95% |
| COc1cccc(NC(=O)NCCNc2ccnc(Nc3ccc(F)cc3)n2)c1 [GSK1379879] | 0% |
| CN1CCN(Cc2ccc(NC(=O)Nc3ccc(N(C)c4ccnc(Nc5ccc(CS(C)(=O)=O)cc5)n4)cc3)cc2)CC1.Cl [GW827654] | 0% |

System: CLK3
Conditions: concentration: 1 μM, replicates: in singlicate; n = 1

| Structure (SMILES) | %Inh |
| --- | --- |
| O=C(Nc1n[nH]c2nc(-c3ccccc3O)ccc12)C1CC1 [SB-711880] | 0% |
| CN(c1ccc(NC(=O)N2CCN(CCCN3CCOCC3)CC2)cc1)c1ccnc(Nc2ccc(CS(C)(=O)=O)cc2)n1.Cl [GW830899] | 0% |
| CCOc1nccc(-c2c(-c3ccc(F)cc3)ncn2C2CCNCC2)n1 [SB-249175] | 11% |
| O=C(Nc1n[nH]c2nc(-c3cccc(O)c3)ccc12)C1CC1 [SB-711805] | 16% |
| Cc1ccc(NC(=O)c2ccnc(N3CCCCC3)c2)cc1-c1ccc(C(=O)NCC2CC2)cc1 [GW775610] | 0% |
| Cc1cccc(Nc2nc(NCCN)ncc2C(N)=O)c1 [GSK1292139] | 47% |
| CN(c1ccc(F)c(NC(=O)c2cccc(OC(C)(C)C#N)c2Cl)c1)c1ccc2nc(NC(=O)C3CC3)sc2n1 | 0% |
| Cc1ccc(NC(=O)c2ccc(Cl)c(Cl)c2)cc1-c1ccc(C(=O)Nc2ccncc2)cc1 [GSK1398460] | 17% |
| O=C(Nc1n[nH]c2nc(-c3ccccc3)ccc12)C1CC1 [SB-708999] | 1% |
| CCNC(=O)/C=C/c1n[nH]c2cc(Sc3ccccc3C(=O)NC)ccc12 | 14% |
| COc1ccc(C)c(Nc2ccnc(Nc3ccc(-c4cnc[nH]4)cc3)n2)c1.Cl [GW784041] | 7% |
| Cc1nn2c(=O)cc(N3CCO[C@H](C)C3)nc2n1Cc1cccc(Cl)c1Cl [GSK2373693] | 4% |
| c1ccc(Oc2ccc(Nc3ccnc4cc(-c5ccc(CN6CCCCC6)o5)ccc34)cc2)nc1 [GW567143] | 0% |
| COC(=O)Nc1nc2cc(Oc3ccc(NC(=O)Nc4cccc(SC)c4)cc3)ccc2[nH]1.Cl [GW697999] | 23% |
| CC(C)NCC(Cc1ccccc1)NC(=O)c1cc(Br)c(-c2ccnc3[nH]ccc23)s1.Cl.Cl (centres unmarked) [GSK1383281] | 22% |
| N#Cc1cnc2cc(-c3cnc(CNCCN4CCOCC4)s3)ccc2c1Nc1ccc(Oc2ccccc2)cc1 [GW664114] | 0% |
| Cc1cc(-c2c(-c3ccc(F)cc3)ncn2CCCN2CCOCC2)nc(N)n1 [SB-222517] | 0% |
| CN(C)CCNS(=O)(=O)c1ccc(-c2ccnc3[nH]ccc23)cc1 [GSK977620] | 70% |
| CN(c1ccc(NC(=O)Nc2cccc(Cl)c2)cc1)c1ccnc(N)n1.Cl [GW830707] | 0% |

| Structure (SMILES) | %Inh |
| --- | --- |
| Cl.O=C(Nc1ccc(Oc2ccc3[nH]c(NC(=O)c4ccco4)nc3c2)cc1)Nc1cc(C(F)(F)F)ccc1F [GW683134] | 0% |
| Cl.Cl.NC(CNC(=O)c1cc(Br)c(-c2ccnc3[nH]ccc23)s1)c1ccccc1 (centres unmarked) [GSK1322949] | 73% |
| COc1ccc(C2=C(Nc3cccc(O)c3)C(=O)NC2=O)cc1 [SB-390766] | 22% |
| Nc1cccc(-c2ccc3c(N)n[nH]c3c2)c1 [GSK2193613] | 0% |
| Cl.Cl.NCC(NC(=O)c1cc(-c2cccnc2)c(-c2ccnc3[nH]ccc23)s1)c1ccccc1 (centres unmarked) [GSK1323434] | 12% |
| COc1ccc(NC(=O)c2ccoc2)cc1-c1ccc(C(=O)NCC2CC2)cc1 [GW810437] | 0% |
| CC(C)(C)c1ccc(C(=O)Nc2cn3cc(-n4ccnc4)ccc3n2)cc1 | 16% |
| Cc1ccc(Nc2ccnc(Nc3ccc(C)c(F)c3)n2)cc1O.Cl [GW582868] | 3% |
| Cc1ccc(NC(=O)c2cccc(N3CCCCC3)c2)cc1-c1ccc(C(=O)NCC2CC2)cc1 [GSK1917008] | 0% |
| COc1cccc(C2=C(Nc3cccc(O)c3)C(=O)NC2=O)c1 [SB-390771] | 17% |
| CSc1ccc(NC2=C(c3ccc(Cl)cc3)C(=O)NC2=O)cc1 [SB-317658] | 0% |
| Cc1cc(-c2ccnc(Nc3cccc(C#N)c3)n2)cc(C)c1O [GSK1440913] | 91.5% |
| O=C(Nc1n[nH]c2cc(-c3cccs3)ccc12)C1CC1 [SB-731284] | 13% |
| CCn1cnc2c(NCc3ccccc3)ncnc21 [SKF-96418] | 0% |
| Cn1cc(-c2ccc3c(c2)CCN3C(=O)Cc2cc(F)cc(F)c2F)c2c(N)ncnc21 [GSK2634140] | 24% |
| O=C(O)C(F)(F)F.O=c1[nH]ccc2nc(N[C@@H]3CCNC3)nc(Nc3ccc4c(c3)S(=O)(=O)CC4)c12 [GSK2181306] | 17% |
| COc1cccc(NC(=O)NCCNc2ccnc(Nc3ccc(F)cc3)n2)c1 [GSK1379879] | 0% |
| CN1CCN(Cc2ccc(NC(=O)Nc3ccc(N(C)c4ccnc(Nc5ccc(CS(C)(=O)=O)cc5)n4)cc3)cc2)CC1.Cl [GW827654] | 31% |
